# HP1b binding inh – blocks HP1-beta chromodomain binding to methylated histone tails. P83916. AlphaScreen HP1-beta / biotin-H3K9me3 peptide binding. Potency, µM (doses to about 114 µM), most hits filed as inhibitors. actives 0.56% (n = 390,000); further: nearly all actives have a fitted effect of over 70% in size
#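 Compound inhibition of the preformed complex between 50 nM HP1-beta and 50 nM biotinylated H3K9me3 peptide was read by AlphaScreen. Buffer was PBS pH 7.4 with 0.01% Tween-20. Incubations ran 30 min at room temperature, with 10 ug/mL donor/acceptor beads.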
# G9a inh – G9a (human) methyltransferase inhibition; Potency, µM (series often up to 102 µM), usual class: inhibitors; G9a H3K9 monomethylation, AlphaScreen, 2 h; actives 8.8% (n = 350,000); further: nearly all actives have a fitted effect of over 75% in size
#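 AlphaScreen detection with an anti-monomethyl H3K9 antibody quantified product after a 2 h room-temperature reaction containing 500 nM biotinylated H3K9 peptide, 20 µM SAM and 20 nM enzyme, which had been preincubated 15 min with compound.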
# BAZ2B inh – blocks human BAZ2B | AlphaScreen BAZ2B-H3K14Ac peptide displacement | Potency, µM (top dose mostly 114 µM), usual class: inhibitors | actives 4.4% (n = 360,000) | AID 504333; further: nearly all actives have a fitted effect of over 60% in size
#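 AlphaScreen displacement: compounds (up to 110uM) incubated 30 min at room temperature with a preformed 50 nM BAZ2B/50 nM biotinylated H3K14Ac peptide complex in PBS pH 7.4 with Tween-20. Donor and acceptor beads at 10 ug/mL final added, 20 min light-protected before reading.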
# Sfp inh – Sfp phosphopantetheinyl transferase inhibition; Potency, µM, hits mostly inhibitors; AID 1490; Biochemical Sfp PPTase activity, qHTS; actives 3.5% (n = 310,000); Q9F4F7;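 further: the enzyme is Sfp with the accession as filed and its product quenches rhodamine fluorescence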
#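 Step 1, compound plus 15 nM Sfp-PPTase, 15 min, room temperature. Step 2, add rhodamine-CoA (5 uM) and BHQ-2-YbbR (12.5 uM). Step 3, read 525/598 nm fluorescence at 0 and 30 min.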
# JMJD2A Tudor inh – inhibitors of human JMJD2A Tudor domain. O75164. AlphaScreen JMJD2A-Tudor / H3K4me3 peptide binding. Potency, µM (series often up to 114 µM), usual class: inhibitors. actives 4.4% (n = 390,000). AID 504339; further: nearly all actives have a fitted effect of over 50% in size
# Target sequence (O75164 whole entry, looked up, the tested form may be a part): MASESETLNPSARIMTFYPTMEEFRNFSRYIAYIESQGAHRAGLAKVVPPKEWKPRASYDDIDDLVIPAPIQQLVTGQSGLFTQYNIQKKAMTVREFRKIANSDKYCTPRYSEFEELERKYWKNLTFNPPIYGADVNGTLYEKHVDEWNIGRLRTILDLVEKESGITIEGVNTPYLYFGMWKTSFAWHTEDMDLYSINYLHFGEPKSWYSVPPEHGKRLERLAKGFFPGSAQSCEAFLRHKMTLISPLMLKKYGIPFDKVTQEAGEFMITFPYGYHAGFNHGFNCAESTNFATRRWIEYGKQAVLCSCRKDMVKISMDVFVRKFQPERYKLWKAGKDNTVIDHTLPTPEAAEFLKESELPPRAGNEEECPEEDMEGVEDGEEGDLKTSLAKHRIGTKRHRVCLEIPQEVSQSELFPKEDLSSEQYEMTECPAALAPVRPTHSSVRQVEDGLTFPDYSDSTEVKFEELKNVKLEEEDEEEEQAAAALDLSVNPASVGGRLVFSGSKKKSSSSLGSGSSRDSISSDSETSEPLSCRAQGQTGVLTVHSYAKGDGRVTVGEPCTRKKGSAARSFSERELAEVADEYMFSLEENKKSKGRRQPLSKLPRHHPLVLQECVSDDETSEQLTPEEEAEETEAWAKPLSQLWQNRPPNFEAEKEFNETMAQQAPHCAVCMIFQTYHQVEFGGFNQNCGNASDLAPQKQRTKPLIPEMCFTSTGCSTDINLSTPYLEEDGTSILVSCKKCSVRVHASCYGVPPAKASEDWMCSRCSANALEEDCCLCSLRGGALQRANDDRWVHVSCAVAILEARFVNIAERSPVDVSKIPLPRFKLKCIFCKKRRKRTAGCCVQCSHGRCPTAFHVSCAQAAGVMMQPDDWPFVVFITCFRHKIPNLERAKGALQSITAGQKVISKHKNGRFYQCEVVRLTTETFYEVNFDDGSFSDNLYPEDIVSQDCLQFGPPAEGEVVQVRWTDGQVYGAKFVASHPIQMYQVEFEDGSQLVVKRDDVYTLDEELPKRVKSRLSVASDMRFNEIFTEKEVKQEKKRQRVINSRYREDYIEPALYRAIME
# Hits are given with their value; 0 = inactive; ? = inconclusive; - = not tested or not shown; [ ] = remark or other dose. Compounds with a hit are over-represented: about 12% of the library has one in this group of screens. The call rests on the fitted dose curve; in most records, active means well fitted curve in the direction sought with a large enough effect; inconclusive means small, poorly fitted or top-dose-only effect, or another doubt; inactive means no such curve, though single readings can be large; an effect the other way counts as inactive or inconclusive.
SMILES,HP1b binding inh,G9a inh,BAZ2B inh,Sfp inh,JMJD2A Tudor inh
Nc1nc(SCC(=O)N2CCCC2)[nH]c(=O)c1NC(=O)c1ccco1,0,0,0,0,0
COC(=O)C1CCN(C(=O)Cc2c(OC)ccc3cc(Br)ccc23)CC1,0,0,?,56µM,0
Cc1ccc(-c2n[nH]c(=S)c3ccccc23)cc1,0,31.6µM,0,0,0
Oc1ccc(/C=N/n2cc(-c3ccccc3)[nH]c2=S)cc1,0,2.5µM,-,18µM,4µM
COc1ccc(C/C(C)=N/NC(=S)Nc2ccccc2)cc1,0,?,0,?,0
Cc1cc(C)cc(-n2cccc2/C=C2/C(=N)N3C(=NC2=O)SN=C3S(C)(=O)=O)c1,0,?,56µM,?,?
CN(C)c1ccc(C(=O)/C=C/c2ccc(Br)cc2)cc1,0,?,0,0,0
CCCCN1C(=O)/C(=c2\sc3nc(=O)c(-c4ccccc4)nn3c2=O)c2ccccc21,?,?,?,15.8µM,?
COc1ccc(C(c2sc3nc(C)nn3c2O)N2CCN(Cc3ccccc3)CC2)cc1OC (stereo not drawn),0,?,0,0,0
CCOC(=O)N1CCC(N(CCN(C)C)C(=S)Nc2cccc(Cl)c2)CC1,0,0,0,0,0
CCn1c(SCC(=O)c2ccc([N+](=O)[O-])cc2)nnc1-c1ccc(Cl)cc1,0,?,0,-,0
COc1ccccc1/C=C\C=N\n1c(C2CCCCC2)n[nH]c1=S,?,0[0.0925 µM],?,0,0
CCC(C(=O)OCc1cc(=O)n2nc(CCOC)sc2n1)c1ccccc1 (stereo not drawn),0,0,0,-,0
COC(CN(C(=O)CCl)C(C(=O)NC1CCCC(C)C1C)c1ccc(C)cc1)OC (stereo not drawn),0,50µM,0,0,0
CN1CCN(c2ncnc3c2cnn3-c2ccc(Cl)cc2)CC1,0,?,0,0,0
Clc1cccc(OCCOCCN2CCNCC2)c1Cl,0,-,-,-,0
O=C(Oc1coc(CSc2ncccn2)cc1=O)c1cccc([N+](=O)[O-])c1,0,56µM,0,0,0
CCOC(=O)C(CS)NCCN[C@@H](CS)C(=O)OCC (stereo partly drawn),-,?,-,1.6µM,-
CC[n+]1ccc(C[n+]2ccccc2)c2ccccc21,79µM,1.6µM,10µM,50µM,?
CC(=O)N1N=C(c2ccco2)CC1c1ccco1 (stereo not drawn),0,0,0,0,0
CCCCC(=O)NC(c1ccco1)c1cc(Cl)c2cccnc2c1O (stereo not drawn),0,-,0,0,0[11.4 µM]
Cc1cc(NCc2ccccn2)nc2ccccc12,0,0,0,0,0
O=c1[nH]c2ccccc2n2c(=S)[nH]nc12,0,-,0,0,3.5µM
CC1CCC2(CC1)NC(=O)N(NC(=O)CSc1nnc(NC3CC3)s1)C2=O (stereo not drawn),0,0[12.7 µM],0,-,0
Cc1cc(-c2csc(NC(=O)c3ccccc3C(F)(F)F)n2)c(C)n1Cc1ccccc1,0,45µM,0,0,0
SMILES,HP1b binding inh,G9a inh,BAZ2B inh,Sfp inh,JMJD2A Tudor inh
CC(C)OC1(c2ccccc2)OC(=O)c2ccccc21 (stereo not drawn),0,0[12.7 µM],0,0,0
CCCCc1cc(=O)oc2c(C)c(OCc3nn[nH]n3)ccc12,0,50µM,0,0,0
COc1ccc(CNC(=O)CN2C(=O)NC3(CCCCCCC3)C2=O)cc1,0,-,-,-,0
Cc1cccc(NS(=O)(=O)c2cccc(C(=O)NCC(C)(C)N3CCOCC3)c2)c1,0,-,0,0,0
CCOC(=O)c1ccccc1NC(=O)CSc1ccc(-c2ccccn2)nn1,0,-,2.8µM,0,16µM
O=c1c2ccccc2nc2n1CCO2,0,0,0,0,0
O=C(Cn1cnc2scc(-c3cccc([N+](=O)[O-])c3)c2c1=O)NCc1ccco1,?,0,45µM,?,22µM
O=C(N/N=C/c1c[nH]c2ccccc12)c1[nH]c2ccc(Br)cc2c1-c1ccccc1,0,0,0,0,?
CC1(C)CC(NC(=O)c2cc(S(=O)(=O)N3CCOCC3)c(Cl)cc2Cl)CC(C)(C)N1,0,0[0.501 µM],50µM,-,0
COc1ccccc1C(=O)N1CCN(C(=O)Cc2ccccc2)CC1,0,0,0,0,0
CN1C(=O)NC(c2ccccc2)C2=C1CN(c1cccc(C(F)(F)F)c1)C2=O (stereo not drawn),0,50µM,0,0,0
Cc1cccc(C)c1Nc1c(-c2ccc(O)cc2)nc2sccn12,15.8µM,3.98µM,39.8µM,-,44.7µM
CCCCOCCCN1CC(=O)N2[C@@H](Cc3c([nH]c4ccccc34)C2(C)C)C1=O,0,0[2.33 µM],0,0,0
Cn1cccc1-c1cc(C(=O)N2CCc3c([nH]c4ccccc34)C2c2ccccn2)[nH]n1 (stereo not drawn),?,35µM,35µM,?,50µM
COc1ccc(N(CC(=O)Nc2ccccc2OC)S(=O)(=O)c2ccccc2)cc1Cl,0,0[0.501 µM],0,0,0

# From PubChem
